# Hits are enriched below; roughly 5.3% of the tested compounds scored in any of these assays.
# PostGolgi yeast: growth inhibition of a yeast mutant, post-Golgi transport screen | post-Golgi transport phenotypic cell assay | inhibition, % at 10 µM | hit rate 0.9% among 98,000;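 further: yeast cells grown in 1536-well plates; yeast grown about 18 h at 30C before absorbance read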
# Measles CPE: protection of cells from measles virus; protection (pct of control), % at 4 µM; AID 841; Measles virus-infected cells, CPE protection, absorbance; hit rate 1.5% among 140,000; in the data active means protection mostly above about 24%, no sharp cut-off; inactive means mostly below about 26%
# MT1-MMP txn act: activates MT1-MMP transcription. HT1080 MT1-MMP promoter luciferase reporter, luminescence, overnight; stronger effect = higher value. activation factor at 10 µM. hit rate 0.16% among 86,000;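 active means activation factor of at least 2 for MT1-MMP transcription at 10 µM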
# PostGolgi ctrl: growth of the yeast control strain, post-Golgi counter-screen; efflux-deficient yeast background strain, growth absorbance A615, 16 h; inhibition, % at 10 µM; hit rate 5% among 98,000; AID 738
# Starred values were filed as active, the others as inactive; . = not tested or not shown. Unless noted, no stated cut-off is given here; in the data, active means inhibition above about 30%; inactive means the rest.
SMILES,PostGolgi yeast,Measles CPE,MT1-MMP txn act,PostGolgi ctrl
Cc1ccc2nc(C)cc(OCC(=O)O)c2c1,44*,25,1.1,3
COc1ccc(-c2nnc(Nc3ccc(CC(N)=O)cc3)c3ccccc23)cc1,.,64*,.,.
CS(=O)(=O)N1CCC(C(=O)NCCN2CCN(Cc3ccccc3)CC2)CC1,31*,4,1.3,-3
O=C(Oc1ccc2ccccc2c1Cl)N1CCCCCC1,.,30*,.,.
CC(C)OC(=O)c1ccc(Cn2nnc3ccccc3c2=O)cc1,-6,39*,.,4
CCC(Sc1nnnn1-c1ccccc1)C(=O)NC(C)c1ccccc1 (centres undefined),2,34,1.2,13
CCc1cc(C(=O)NNC(=S)NCC2CCCO2)cs1 (centres undefined),-12,2,.,30*
CCCC[C@@H]1C[C@H]1C(NC(=O)c1ccco1)c1ccc(Cl)cc1 (some centres undefined),.,.,1.3,.
COc1cc(NC(=O)c2ccc(COCC(F)(F)F)cc2)cc(OC)c1OC,-5,30*,.,-3
Cc1ccc(NC(=O)CCn2ccc([N+](=O)[O-])n2)nc1,.,6,.,.
c1ccc2c(c1)ncn2-c1ncnc2sc3c(c12)CCCC3,-9,3,1.2,13
CCOC(=O)c1c(C)sc2c1N(C(=O)CCl)c1cc(Cl)ccc1S2,9,5,0.1,78*
C=C(C)COc1ccc(-c2[nH]ncc2Oc2ccccc2OCC)c(O)c1,49*,19,1.2,19
N#Cc1cc2c(nc1SCc1ccc(Cl)cc1)CCCC2,.,14,1.1,.
CSc1nc2ccccc2n1CC(=O)Nc1c(C)cccc1C,.,12,1.1,.
COc1ccc(OCCSc2ncccn2)cc1,-4,18,1,33*
C1CCC(Nc2nnnn2C2CCCCC2)CC1,-5,2,1.2,6
CC(=O)Nc1ccc(S(=O)(=O)N(C)c2ccc(O)cc2)cc1,-8,44*,1.1,-3
Cc1cc(C)c2oc(C(=O)Nc3ccc(S(=O)(=O)N4CCC(C)CC4)cc3)cc(=O)c2c1,.,56*,.,.
Cc1nnc(-c2cccc(Br)c2)c2cn(-c3cccc(Br)c3)nc12,7,17,.,19
COc1c(Cl)cc(-c2noc(C)c2C(=O)NCCc2ccc(C)cc2)cc1Cl,2,12,.,37*
CCc1ccc(/C=N/NC(=O)c2cc(C3CC3)nc3ccccc23)s1,11,3,.,32*
Nc1cc(OCC(F)(F)F)cc([N+](=O)[O-])c1,.,9,.,.
COc1ccccc1CNC(=O)CCC(=O)Nc1nnc(C(C)C)s1,-9,18,1.2,0
O=C(CCN1CCN(C/C=C/c2ccccc2)CC1)Nc1ccc(Cl)cc1,.,0,.,.
SMILES,PostGolgi yeast,Measles CPE,MT1-MMP txn act,PostGolgi ctrl
CCn1nc(NS(=O)(=O)c2ccccc2)c2cc3cccc(C)c3nc21,5,15,1.2,2
COC1CCCCC1Nc1cccc(SC)c1 (centres undefined),-6,14,1.1,35*
O=S(=O)(Nc1cccnc1Cl)c1ccc2c(c1)OCCO2,-3,33*,1.1,21
Cc1ccc(-n2nc(C(=O)N3CCOCC3)cc2-c2ccc(Cl)cc2)cc1,14,22,.,41*
CCOC(=O)C(C)Oc1ccc2c(C)cc(=O)oc2c1C(C)=O (centres undefined),33*,11,.,3
CCCC(=O)Nc1nnc(SCC(=O)NCc2ccco2)s1,.,4,.,.
CC(=O)NCCc1ccc(S(=O)(=O)Nc2cccnc2)cc1,5,15,1,33*
CN(C)c1ccc(/C=C(/C(=O)c2ccc(Cl)cc2Cl)n2cncn2)cc1,.,16,.,.
C=CCn1c(SCC(C)=O)nnc1-c1cc(-c2ccccc2)sc1N,.,14,1.3,.
COc1cccc(NC(=O)c2ccccc2-c2nc(-c3ccc(Cl)cc3)no2)c1,-7,8,1.7,35*
CCN(CC)S(=O)(=O)c1ccc(NC(=O)C2c3ccccc3Oc3ccccc32)cc1,.,5,.,.
COc1ccc(Cc2nnc(SCC(=O)N3CCN(c4ccccc4)CC3)o2)cc1,4,2,1.1,36*
O=C(OCc1ccccc1Cl)c1cccnc1Cl,9,6,.,9
CC(C)(C)NC(=O)C(c1ccccn1)N(C(=O)c1ccc2c(c1)OCCO2)C1CCCC1 (centres undefined),3,25,1.2,31*
N#Cc1cc2c(nc1Cl)CCCC2,.,14,.,.
C/C(=N\NC(=O)c1cccs1)C(C)(C)C,.,3,.,.
CC(C)C(NC(=S)Nc1ccccc1)C(=O)O (centres undefined),.,2,.,.
O=c1n(Cc2ccc(Cl)cc2)c2sc3c(c2c2ncnn12)CCCC3,16,12,1.1,93*
CCCNc1ncnc2nc[nH]c12,0,40*,1.1,11
O=C1C(C=Nc2ccccc2O)=C(O)c2ccccc21,-3,1,1.3,3
Cc1nnc(NC(=O)c2ccc3c(c2)C(=O)N(CCC(C)C)C3=O)s1,-12,9,1.1,2
CCCCn1c(=O)n(Cc2cccc(F)c2)c(=O)c2c1ncn2Cc1ccco1,-10,10,1.1,39*
C=CCOC(=O)/C(=C\C=C\c1ccccc1)NC(=O)c1ccccc1,.,3,.,.
COc1ccc(C2CC2/C(=N/OC(=O)c2cccs2)c2ccccc2)cc1 (centres undefined),20,12,1.3,40*
COc1cc(C2Sc3ccccc3NC3=C2C(=O)OC3)cc(OC)c1OC (centres undefined),.,10,1.2,.
SMILES,PostGolgi yeast,Measles CPE,MT1-MMP txn act,PostGolgi ctrl
Cc1nn(C)c(C)c1S(=O)(=O)N(CC(=O)N1CCc2ccccc2C1)c1ccc(C(C)C)cc1,1,3,.,4
NS(=O)(=O)c1ccc(N2N=C(c3ccccc3)CC2c2ccccc2)cc1 (centres undefined),.,10,.,.
O=C(CNS(=O)(=O)c1ccccc1)N1CCN(c2ccccc2)CC1,0,2,1.3,34*
Cc1nnc(SCC(=O)c2c(N)n(C)c(=O)n(C)c2=O)n1Cc1ccccc1,-6,5,1.1,-7
Clc1ccc(OCCCc2nc(-c3ccncc3)no2)c(Cl)c1,92*,6,1.2,95*
CCOc1ccc2[nH]c(=O)c(CN(Cc3cccnc3)C(=O)Nc3ccccc3OC)cc2c1,-7,10,1,11
COc1ccc(-c2cc(C(=O)N3CCN(C(c4ccccc4)c4ccccc4)CC3)no2)cc1OC,10,2,1.2,2
Cc1nc2c(=O)n(C)c(=O)n(C)c2nc1Cl,.,0,.,.
O=C(Nc1ccccc1N1CCN(C(=O)c2ccc(Cl)cc2)CC1)c1ccc2c(c1)OCO2,-5,8,1.2,20
Cn1cc(Br)c(C(=O)Nc2nccs2)n1,.,32*,.,.

# From PubChem BioAssay
